Eight compounds from PubChem BioAssay (Tox21) can be followed below.

The nature of assay [1]: A CellTox Green Cytotoxicity Assay to monitor cytotoxicity in HEK293 cells - 32 hour (AID 1224881). Note: nearly all actives have a fitted effect of over 40% in size. In short, it runs like this:
(§1)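 Seeding of HEK293 cells together with cytotoxicity dye preceded a 5 h incubation at 37 C/5% CO2. Test compounds in DMSO were then added and fluorescence monitored across 40 h.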

The nature of assay [2]: A CellTox Green Cytotoxicity Assay to monitor cytotoxicity in HepG2 cells - 0 hour (AID 1224882). Note: nearly all actives have a fitted effect of over 35% in size. In outline:
(§2)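 Nonlytic assay: viable cells exclude the dye, so fluorescence scales with cell death. HepG2 at 600 cells/well, compounds added after 5 h, signal read across 40 h.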

The nature of assay [3]: A CellTox Green Cytotoxicity Assay to monitor cytotoxicity in HepG2 cells - 32 hour (AID 1224883). Note: nearly all actives have a fitted effect of over 50% in size. In outline: as §2
Assay [4] in a line: A CellTox Green Cytotoxicity Assay to monitor cytotoxicity in HEK293 cells - 8 hour (AID 1224884). Note: nearly all actives have a fitted effect of over 35% in size. In short, it runs like this: as §1
The nature of assay [5]: qHTS RealTime-Glo MT Cell Viability Assay in HEK293 cells - 24 hour (AID 1224886). For activity change, negative = cytotoxicity: top concentration of the series differs between compounds. Note: nearly all actives have a fitted effect of over 50% in size. Note: potency is the fitted concentration of half-maximal effect. In outline:
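Homogeneous bioluminescent viability format in HEK293 cells (600 cells/well). Following 5 h at 37 C/5% CO2, 23 nL compound was pintooled; the signal was measured repeatedly during 40 h incubation.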
In general terms: In qHTS, concentration-response curves come from the screen itself.

Assay [6] in a line: qHTS RealTime-Glo MT Cell Viability Assay in HepG2 cells - 0 hour (AID 1224889). Note: nearly all actives have a fitted effect of over 50% in size. In outline: (§3)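 Cell number in HepG2 cultures estimated from NanoLuc luminescence generated by metabolic reduction of a prosubstrate by living cells. The homogeneous, nonlytic format allowed repeated reads at 0, 8, 16, 24, 32 and 40 h of compound exposure.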
The target in assay [7] is Androgen receptor (Homo sapiens) (UniProt P10275). Nature of the assay: qHTS assay to identify small molecule antagonists of the androgen receptor (AR) signaling pathway using the MDA cell line in the presence of 0.5 nM R1881 (AID 1259243). Note: nearly all actives have a fitted effect of over 50% in size. Note: potency is the fitted concentration of half-maximal effect. In short, it runs like this: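 We exposed MDA-kb2 cells to compounds under 0.5 nM R1881 stimulation for 16 hr at 37C and quantified MMTV-driven luciferase by luminescence.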

The nature of assay [8]: qHTS assay to identify small molecule HDAC inhibitors (AID 1259364). For activity change, negative = inhibition: top concentration of the series differs between compounds. Note: potency is the fitted concentration of half-maximal effect.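 Note: wild-type HCT-116 cells with endogenous class I/II HDAC activity; nearly all actives have a fitted effect of over 45% in size.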 In short, it runs like this: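 Relative class I and II HDAC activity is taken from the luminogenic signal in HCT-116 cells, with compound exposure 2 hr and reagent development 30 min at room temperature.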
A short description of assay [9]: qHTS assay to identify small molecule HDAC inhibitors - cell viability counter screen (AID 1259365). In short, it runs like this:
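Luminescence from CellTiter-Glo, developed 30min at room temperature, reports viability of wild-type HCT-116 cells treated 2hr with compounds at 37 C and 5% CO2 after overnight plating.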

The nature of assay [10]: qHTS assay to identify small molecule agonists of the sonic hedgehog signaling (Shh) pathway - cell viability counter screen (AID 1259366). Note: nearly all actives have a fitted effect of over 50% in size. Note: potency is the fitted concentration of half-maximal effect. In short, it runs like this:
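Cytotoxicity counter screen run in the same wells as the Shh reporter assay. NIH/3T3 cells carrying a Gli1 response element–driven luciferase were treated with DMSO-dissolved compounds for 24hr, and live-cell protease activity was measured with CellTiter-Fluor.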

Assay [11] can be described thus: qHTS assay to identify small molecule antagonists of the sonic hedgehog signaling (Shh) pathway - cell viability counter screen (AID 1259367). Note: nearly all actives have a fitted effect of over 55% in size. Note: potency is the fitted concentration of half-maximal effect. In outline:
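After a 4 hr settling period, 3T3 Gli1-Luc cells were treated with DMSO-dissolved chemicals and conditioned medium, kept 24 hr at 37C in 5% CO2, and assayed for viability by CellTiter-Fluor fluorescence following 1 hr reagent incubation.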

The nature of assay [12]: qHTS assay to identify small molecule agonists of the sonic hedgehog signaling (Shh) pathway (AID 1259368; calls by dose curve;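 note: NIH/3T3-derived 3T3Gli1-Luc cells carrying a stable Gli1-driven firefly luciferase reporter; series mostly up to about 92 µM; nearly all actives have a fitted effect of over 15% in size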). In outline:
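Mouse fibroblast (NIH/3T3) reporter cells with stably integrated Gli1-Luc were treated 24 hr with compound; firefly luciferase luminescence served as the read-out.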

A short description of assay [13]: qHTS RealTime-Glo MT Cell Viability Assay in HepG2 cells - 16 hour (AID 1224885). Note: nearly all actives have a fitted effect of over 50% in size. In short, it runs like this: as §3
A short description of assay [14]: A CellTox Green Cytotoxicity Assay to monitor cytotoxicity in HepG2 cells - 8 hour (AID 1224890). Note: nearly all actives have a fitted effect of over 45% in size. In outline: as §2
Assay [15] can be described thus: qHTS assay to identify small molecule antagonists of the estrogen receptor alpha (ER-alpha) signaling pathway using the BG1 cell line in the presence of 0.1 nM 17-beta-estradiol - cell viability counter screen (AID 1259241). Note: nearly all actives have a fitted effect of over 40% in size. In outline:
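VM7Luc4E2, 4,000 cells/well, phenol red-free medium + 10% charcoal-stripped FBS; 24 hr plating; cpd + 0.1 nM E2 final, 22 hr 37C/5% CO2; CellTiter-Fluor 30 min, fluorescence.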

Assay [16] in a line: qHTS assay to identify small molecule antagonists of the androgen receptor (AR) signaling pathway using the MDA cell line in the presence of 0.5 nM R1881 - cell viability counter screen (AID 1259242). Note: nearly all actives have a fitted effect of over 45% in size. In short, it runs like this: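 R1881 at 0.5 nM final stimulated MDA-kb2 cells during 16 hr compound treatment at 37C. Cytotoxicity read: CellTiter-Fluor fluorescence after 30 min.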

For assay [17], the target named is Estrogen receptor (Homo sapiens) (UniProt P03372). Briefly: qHTS assay to identify small molecule antagonists of the estrogen receptor alpha (ER-alpha) signaling pathway using the BG1 cell line in the presence of 0.1 nM 17-beta-estradiol (AID 1259244). Note: nearly all actives have a fitted effect of over 50% in size. In short, it runs like this: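 VM7Luc4E2; 4xERE-luciferase; 0.1 nM E2 final; 22 h co-incubation, 37C; ONE-Glo luminescence after 30 min at room temperature.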

Assay [18] is described as follows: qHTS RealTime-Glo MT Cell Viability Assay in HEK293 cells - 8 hour (AID 1224887). For activity change, negative = cytotoxicity: top concentration of the series differs between compounds. Note: nearly all actives have a fitted effect of over 50% in size. Note: potency is the fitted concentration of half-maximal effect. In short, it runs like this: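 Tox21 screen in HEK293 using RealTime-Glo MT chemistry, with cells and reagent co-dispensed. Luminescence proportional to viable cell number was captured at intervals during 40 h compound exposure at 37 C.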
The nature of assay [19]: qHTS assay to identify small molecule phospholipidosis (PLD) inducers (AID 1259344; active = well fitted curve in the direction sought with a large enough effect; an effect the other way counts as inactive or inconclusive). In outline:
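HepG2 cells grown on collagen I take up LipidTOX Red while exposed to compound for 24 h; after fixation they are imaged at 20x and pit metrics are extracted.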

A short description of assay [20]: A CellTox Green Cytotoxicity Assay to monitor cytotoxicity in HEK293 cells - 16 hour (AID 1224888). Note: nearly all actives have a fitted effect of over 35% in size. In short, it runs like this: as §1

Values without a mark were called inactive. Inconclusive results are not listed. The source made the active and inactive calls. Unless noted, calls come from the whole dose curve; as a rule, active = well fitted curve in the direction sought with a large enough effect in the repeat runs; inconclusive = weak or mixed curves; inactive = no such curve, though single readings can be large; an effect the other way counts as inactive or inconclusive.
% is set by controls: 0 for no effect and ±100 for the full control effect.

Estrogen receptor (Homo sapiens), sequence (P03372 whole entry, looked up): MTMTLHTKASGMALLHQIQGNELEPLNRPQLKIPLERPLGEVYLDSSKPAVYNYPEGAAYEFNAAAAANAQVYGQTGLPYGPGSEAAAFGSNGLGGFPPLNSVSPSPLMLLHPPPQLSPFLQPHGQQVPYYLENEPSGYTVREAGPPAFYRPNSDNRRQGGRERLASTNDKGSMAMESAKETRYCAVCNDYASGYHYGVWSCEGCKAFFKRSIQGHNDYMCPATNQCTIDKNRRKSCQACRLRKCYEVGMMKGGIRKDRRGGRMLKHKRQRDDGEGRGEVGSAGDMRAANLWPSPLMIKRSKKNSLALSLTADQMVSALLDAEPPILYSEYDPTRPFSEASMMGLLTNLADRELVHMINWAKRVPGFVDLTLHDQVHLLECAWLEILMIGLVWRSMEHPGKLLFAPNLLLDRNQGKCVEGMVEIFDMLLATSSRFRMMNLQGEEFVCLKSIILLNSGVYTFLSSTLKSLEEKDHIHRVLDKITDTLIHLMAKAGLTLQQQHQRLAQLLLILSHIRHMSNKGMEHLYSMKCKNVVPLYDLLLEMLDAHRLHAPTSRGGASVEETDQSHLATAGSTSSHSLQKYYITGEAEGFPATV
Androgen receptor (Homo sapiens), sequence (P10275 whole entry, looked up): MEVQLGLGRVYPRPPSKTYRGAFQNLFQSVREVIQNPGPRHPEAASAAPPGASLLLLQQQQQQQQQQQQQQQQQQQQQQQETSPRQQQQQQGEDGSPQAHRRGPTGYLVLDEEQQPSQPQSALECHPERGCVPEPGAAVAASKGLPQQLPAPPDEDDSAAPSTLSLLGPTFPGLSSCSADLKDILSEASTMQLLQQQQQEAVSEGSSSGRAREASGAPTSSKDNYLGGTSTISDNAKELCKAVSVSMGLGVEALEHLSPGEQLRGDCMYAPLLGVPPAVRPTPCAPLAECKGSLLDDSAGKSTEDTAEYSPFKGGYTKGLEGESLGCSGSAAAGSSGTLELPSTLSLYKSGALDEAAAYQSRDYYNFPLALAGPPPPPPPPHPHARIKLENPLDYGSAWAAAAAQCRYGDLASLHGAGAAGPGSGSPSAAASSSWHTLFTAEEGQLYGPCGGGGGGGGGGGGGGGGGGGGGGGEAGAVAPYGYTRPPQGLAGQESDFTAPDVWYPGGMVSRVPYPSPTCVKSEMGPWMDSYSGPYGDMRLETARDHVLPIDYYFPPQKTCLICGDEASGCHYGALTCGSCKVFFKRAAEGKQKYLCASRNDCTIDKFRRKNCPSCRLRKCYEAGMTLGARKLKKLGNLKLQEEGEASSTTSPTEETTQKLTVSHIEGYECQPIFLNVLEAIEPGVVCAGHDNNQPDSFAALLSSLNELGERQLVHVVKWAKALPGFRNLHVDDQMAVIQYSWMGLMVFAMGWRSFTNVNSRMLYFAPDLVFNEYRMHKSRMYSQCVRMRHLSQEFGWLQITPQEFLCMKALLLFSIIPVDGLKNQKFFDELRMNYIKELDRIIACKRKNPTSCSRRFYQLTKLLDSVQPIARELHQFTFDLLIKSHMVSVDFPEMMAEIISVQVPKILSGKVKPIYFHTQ

As to `COc1ccc(S(=O)(=O)N2C(=O)[C@@](c3ccccc3OC)(N3C[C@H](O)C[C@H]3C(=O)N(C)C)c3cc(Cl)ccc32)c(OC)c1`, the Potency result in assay [1], in [2], in assay [3], in assay [4], in assay [6] and in assay [8] was “inactive” each time. Besides, the Potency result in assay [9] is “inactive”. Also, the Potency was 49 µM (active) in assay [5], 54.5 µM (active) in assay [7], 8.63 µM (active) in assay [10] and 9.69 µM (active) in [11]. Moreover, in assay [12], the call was inactive.
As to `Brc1c2ccccc2cc2ccccc12`, the Potency result in [1], in [2], in assay [3], in [4], in assay [13] and in assay [6] was “inactive” throughout. For the same compound, the Potency result in [14], in assay [15], in [16], in assay [17], in [8] and in assay [9] was “inactive” throughout. Further, the Potency entry in assay [10] and in [11] was “inactive” in each case. Further, the result in assay [12] was inactive.
As for `C/C(=C(\CCOP(=O)(O)O)SC(=O)c1ccccc1)N(C=O)Cc1cnc(C)nc1N`, the results for the cytotoxicity increase in assay [1], in assay [3] and in assay [14] were -7.02% [at 6.97 µM], -0.701% [at 6.97 µM] and 0.403% [at 6.97 µM], respectively. Moreover, the cytotoxicity in assay [2] was 4.51% [at 6.97 µM]. For the same compound, the activity change, negative = cytotoxic in assay [13] was 1.38% [at 6.97 µM]. For the same compound, the activity change, negative = cytotoxicity is 2.35% [at 6.97 µM] in assay [5], 3.68% [at 6.97 µM] in [18], 4.53% [at 6.97 µM] in assay [6] and -4.04% [at 8.39 µM] in [15]. Besides, the viability change, negative = cytotoxic in assay [16] is 2.34% [at 8.39 µM]; in assay [10], -1.58% [at 8.39 µM]; in assay [11], 0.0493% [at 8.39 µM]. Besides, the activity, negative = inhibition in assay [7] is 2.6% [at 8.39 µM]. The figures for the activity change, negative = inhibition in assay [17] and in assay [8] were 5.19% [at 8.39 µM] and -1.49% [at 8.39 µM], respectively. Besides, the Potency entry in assay [19] was “inactive”. The activity change in [12] is 0.138% [at 8.39 µM].
Take `CN(C)c1ccc(/C=C/c2ccc([N+](=O)[O-])cc2)cc1`: the cytotoxicity increase in assay [1] was 15.1% [at 6.97 µM]; in assay [3], 16% [at 6.97 µM]; in assay [14] it was 23.9% [at 6.97 µM]. In assay [2], the cytotoxicity was 4.44% [at 6.97 µM]. Also, the activity change, negative = cytotoxic in assay [13] is -7.1% [at 6.97 µM]. The activity change, negative = cytotoxicity was -4.06% [at 6.97 µM] in assay [5], -8.4% [at 6.97 µM] in assay [6], 7.98% [at 8.39 µM] in assay [15] and -0.457% [at 8.39 µM] in [9]. Further, the viability change, negative = cytotoxic is 4% [at 8.39 µM] in assay [16] and 8.12% [at 8.39 µM] in assay [11]. The Potency in [8] is 0.872 µM (active). Moreover, the activity change in [12] is 7.46% [at 8.39 µM].
Take `CC(C)OC(=O)C(C)N(C(=O)c1ccccc1)c1ccc(F)c(Cl)c1` (configuration not stated): the Potency entry in [1], in [2], in assay [3], in assay [13], in [5] and in assay [18] was “inactive” throughout. Further, the Potency entry in [20], in assay [6], in [14], in assay [15], in assay [16] and in [8] was “inactive” throughout. For the same compound, the Potency entry in assay [9], in [10] and in [11] was “inactive” each time. Further, in [12], the result was inactive.
As for `CCCCCCCC/C=C\CCCCCCCC(=O)OCC`, the Potency result in [1], in [2], in assay [3], in assay [13], in [5] and in [20] was “inactive” in each case. For the same compound, the Potency result in assay [6], in assay [14], in assay [15], in assay [16], in assay [8] and in [10] was “inactive” each time. Also, the Potency result in [11] was “inactive”. Moreover, in assay [12], the call was inactive.
For `C=CCOC(=O)CCC1CCCCC1`, the Potency result in assay [1], in [2], in assay [3], in [13], in [5] and in assay [18] was “inactive” throughout. For the same compound, the Potency result in assay [6], in assay [14], in assay [15], in assay [16], in assay [8] and in [9] was “inactive” throughout. The Potency result in assay [10] and in assay [11] was “inactive” throughout. Also, the compound was classed as inactive in assay [12].
For the compound `COc1cc2c(cc1OC)C(C(C(=O)N(CCc1ccc(OC)c(OC)c1OC)CCc1ccc(OC)c(OC)c1OC)c1ccccc1)=NCC2` (configuration not stated), the Potency result in assay [1], in assay [2], in assay [3], in assay [4], in assay [20] and in assay [6] was “inactive” throughout. The Potency entry in assay [14], in assay [15], in assay [16], in assay [19], in assay [8] and in assay [9] was “inactive” in each case. Besides, the Potency in [5] was 3.38 µM (active); in assay [18], 3.01 µM (active). Besides, the call in [12] was inactive.
